Assay results: PubChem BioAssay (NCI)
Compounds without any hit were thinned out: in the full panel of roughly 79,000, 15% have a hit. Calls of active or inactive are those of the source. Rule as the data show it: active = growth inhibition above about 70%; inactive = the rest.

Tests used:
[1] = NCI Yeast Anticancer Drug Screen. Data for the rad52 strain (AID 147);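 also: 0% = growth of vehicle-treated control cultures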; settings: S. cerevisiae rad52 mutant growth inhibition, hits give high values
How it was run: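 Genetically altered yeast (DNA damage repair defect) treated with compound; inhibition calculated relative to vehicle.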

[2] = NCI Yeast Anticancer Drug Screen. Data for the wt1 strain (AID 149);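 also: 0% = growth of vehicle-treated wt1 cultures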; settings: S. cerevisiae wt1 strain (SPY 50644) growth inhibition, hits give high values
How it was run: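 Yeast wt1 strain exposed to compounds; growth inhibition measured relative to vehicle-treated controls.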

[3] = NCI Yeast Anticancer Drug Screen. Data for the rad50EPP+ strain (AID 151);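 also: 0% = growth of vehicle-treated control cultures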; settings: S. cerevisiae rad50 mutant strain, hits give high values
How it was run: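 Strain rad50EPP+; compound exposure; % growth inhibition vs vehicle.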

[4] = NCI Yeast Anticancer Drug Screen. Data for the mgt1 strain (AID 153); settings: S. cerevisiae mgt1 mutant growth inhibition, hits give high values
How it was run: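 Read-out: yeast growth inhibition vs vehicle control. Strain mgt1, drawn from a panel altered in DNA damage repair or cell cycle control.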

[5] = NCI Yeast Anticancer Drug Screen. Data for the rad50 strain (AID 155);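 also: 0% = growth of vehicle-only cultures of the same strain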; settings: S. cerevisiae rad50 strain growth inhibition, hits give high values
How it was run: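 Yeast carrying a defined DNA repair defect were exposed to test compounds, and growth was compared with vehicle-treated controls to give percent inhibition.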

[6] = NCI Yeast Anticancer Drug Screen. Data for the mec2-1 strain (AID 157); settings: S. cerevisiae mec2-1 strain, hits give high values
How it was run: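 Cells of the genetically defined mec2-1 yeast strain are incubated with test compound. Inhibition of growth is calculated against vehicle-treated controls.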

[7] = NCI Yeast Anticancer Drug Screen. Data for the rad14 strain (AID 159);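 also: 0% = growth of vehicle-treated control cultures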; settings: S. cerevisiae rad14 strain growth inhibition, hits give high values
How it was run: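 Yeast cells carrying a defined DNA-repair defect were exposed to compounds, and growth inhibition was calculated relative to vehicle-treated control cultures.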

[8] = NCI Yeast Anticancer Drug Screen. Data for the sgs1 mgt1 strain (AID 161);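 also: 0% = growth of cultures given vehicle only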; settings: S. cerevisiae sgs1 mgt1 strain, hits give high values
How it was run: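 Mutant yeast exposed to compound; growth scored against vehicle-only wells.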

[9] = NCI Yeast Anticancer Drug Screen. Data for the CLN2oe strain (AID 163);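 also: 0% = growth of vehicle-only control cultures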; settings: S. cerevisiae CLN2oe strain, hits give high values
How it was run: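 Strain altered in cell-cycle control, incubated with compound; growth compared to solvent-treated controls.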

[10] = NCI Yeast Anticancer Drug Screen. Data for the cln2 rad14 strain (AID 165);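 also: 0% = growth equal to vehicle treated cultures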; settings: S. cerevisiae cln2 rad14 strain, hits give high values
How it was run: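 The screen exposed genetically defined yeast (cln2 rad14) to test compounds and scored growth inhibition relative to vehicle-treated controls.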

[11] = NCI Yeast Anticancer Drug Screen. Data for the bub3 strain (AID 167); settings: S. cerevisiae bub3 mutant strain, hits give high values
How it was run: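 Compounds were applied to a genetically altered yeast strain carrying a cell-cycle control defect. Growth inhibition was scored against vehicle-treated controls.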

[12] = NCI Yeast Anticancer Drug Screen. Data for the wt2 strain (AID 169);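 also: 0% = growth of vehicle-treated yeast cultures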; settings: S. cerevisiae wt2 strain growth inhibition, hits give high values
How it was run: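 Steps: yeast strain treated with compound; growth recorded; inhibition calculated relative to cultures given vehicle alone.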

[13] = NCI Yeast Anticancer Drug Screen. Data for the mlh1 strain (AID 171);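 also: 0% = growth of vehicle-treated control cultures of the same strain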; settings: S. cerevisiae mlh1 strain growth inhibition, hits give high values
How it was run: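 Yeast screen: mutant strain plus compound, growth scored against vehicle control wells.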

[14] = NCI Yeast Anticancer Drug Screen. Data for the mlh1 rad18 strain (AID 175); settings: S. cerevisiae mlh1 rad18 strain growth inhibition, hits give high values
How it was run: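 Compound-treated yeast growth, normalised to vehicle controls. Strain bears defined DNA repair mutations.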

[15] = NCI Yeast Anticancer Drug Screen. Data for the sgs1 strain (AID 173);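 also: 0% = growth of vehicle-only control cultures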; settings: S. cerevisiae sgs1 mutant, hits give high values
How it was run: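 Inhibition of yeast growth served as the measure. The mutant strain was treated with each compound, and growth was normalised to cultures receiving vehicle alone.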

[16] = NCI Yeast Anticancer Drug Screen. Data for the rad18 strain (AID 177); settings: S. cerevisiae rad18 mutant growth inhibition, hits give high values
How it was run: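 Inhibition values reflect reduced yeast growth compared with vehicle-treated controls, using a strain engineered with a DNA damage repair defect.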

[17] = at 5.0 µM (retest, dose inferred, filed as 0.5)
[18] = at 50.0 µM (retest, dose inferred, filed as 5.0)

Measured: growth inhibition

Cc1c([N+](=O)[O-])oc2ccc3ccccc3c12
active: [1]; at 11.0 µM 86% | [1]; at 33.0 µM 94% | [1]; at 100.0 µM 92% | [3]; at 11.0 µM 79% | [3]; at 33.0 µM 91% | [3]; at 100.0 µM 88% | [5]; [17] 70% | [5]; at 33.0 µM 88% | [5]; [18] 90% | [5]; at 50.0 µM 87% | [5]; at 100.0 µM 92% | [6]; [18] 90% | [6]; at 50.0 µM 94.8% | [6]; at 100.0 µM 91% | [7]; at 3.7 µM 84% | [7]; at 11.0 µM 86% | [7]; at 33.0 µM 96% | [7]; at 100.0 µM 93% | [8]; [17] 76% | [8]; [18] 92% | [8]; at 50.0 µM 84.4% | [10]; [17] 81% | [10]; [18] 96% | [10]; at 50.0 µM 97% | [14]; [17] 82% | [14]; [18] 94% | [14]; at 50.0 µM 95.3%
inactive: [1]; at 1.2 µM 23% | [1]; at 3.7 µM 50% | [2]; at 1.2 µM 2% | [2]; at 3.7 µM 2% | [2]; at 11.0 µM 4% | [2]; at 33.0 µM 11% | [2]; at 100.0 µM 21% | [3]; at 1.2 µM 26% | [3]; at 3.7 µM 50% | [4]; at 1.2 µM -8% | [4]; at 3.7 µM -1% | [4]; at 11.0 µM 3% | [4]; at 33.0 µM 8% | [4]; at 100.0 µM 22% | [5]; at 1.2 µM 26% | [5]; at 3.7 µM 48% | [5]; at 11.0 µM 69% | [6]; at 1.2 µM 6% | [6]; at 3.7 µM 6% | [6]; [17] 18% | [6]; at 11.0 µM 21% | [6]; at 33.0 µM 51% | [7]; at 1.2 µM 43% | [9]; at 1.2 µM -6% | [9]; at 3.7 µM -8% | [9]; at 11.0 µM -6% | [9]; at 33.0 µM 3% | [9]; at 100.0 µM 6% | [11]; at 1.2 µM -11% | [11]; at 3.7 µM -17% | [11]; [17] -66% | [11]; at 11.0 µM -11% | [11]; at 33.0 µM -18% | [11]; [18] -11% | [11]; at 50.0 µM 12.4% | [11]; at 100.0 µM 0% | [12]; at 1.2 µM 1% | [12]; at 3.7 µM 2% | [12]; at 11.0 µM 6% | [12]; at 33.0 µM 14% | [12]; at 100.0 µM 26% | [13]; at 1.2 µM -1% | [13]; at 3.7 µM 1% | [13]; at 11.0 µM -2% | [13]; at 33.0 µM 15% | [13]; at 100.0 µM 35%

O=C(/C=C(\c1ccccc1)N1CC1)c1ccccc1
active: [1]; at 100.0 µM 97% | [2]; at 100.0 µM 84% | [3]; at 33.0 µM 72% | [3]; at 100.0 µM 86% | [4]; at 100.0 µM 93% | [5]; [18] 86% | [5]; at 100.0 µM 98% | [6]; at 100.0 µM 97% | [7]; at 100.0 µM 99% | [9]; at 100.0 µM 84% | [11]; at 100.0 µM 93% | [12]; at 100.0 µM 93% | [13]; at 100.0 µM 98% | [15]; at 100.0 µM 97% | [14]; [18] 73% | [16]; at 100.0 µM 96%
inactive: [1]; at 1.2 µM -5% | [1]; at 3.7 µM -10% | [1]; at 11.0 µM -2% | [1]; at 33.0 µM 8% | [2]; at 1.2 µM -5% | [2]; at 3.7 µM -4% | [2]; at 11.0 µM -5% | [2]; at 33.0 µM 0% | [3]; at 1.2 µM 2% | [3]; at 3.7 µM 17% | [3]; at 11.0 µM 50% | [4]; at 1.2 µM -2% | [4]; at 3.7 µM -4% | [4]; at 11.0 µM -4% | [4]; at 33.0 µM 19% | [5]; at 1.2 µM -13% | [5]; at 3.7 µM -7% | [5]; [17] -140% | [5]; at 11.0 µM 8% | [5]; at 33.0 µM 33% | [5]; at 50.0 µM 62.5% | [6]; at 1.2 µM 2% | [6]; at 3.7 µM 1% | [6]; [17] -46% | [6]; at 11.0 µM 12% | [6]; at 33.0 µM -1% | [6]; [18] 28% | [6]; at 50.0 µM 59.8% | [7]; at 1.2 µM -4% | [7]; at 3.7 µM -1% | [7]; at 11.0 µM 3% | [7]; at 33.0 µM 40% | [9]; at 1.2 µM 4% | [9]; at 3.7 µM 1% | [9]; at 11.0 µM 0% | [9]; at 33.0 µM 0% | [10]; [17] -63% | [10]; [18] 12% | [10]; at 50.0 µM 0.55% | [11]; at 1.2 µM -7% | [11]; at 3.7 µM 0% | [11]; [17] -62% | [11]; at 11.0 µM 8% | [11]; at 33.0 µM 21% | [11]; [18] 54% | [11]; at 50.0 µM 63.9% | [12]; at 1.2 µM 0% | [12]; at 3.7 µM 0% | [12]; at 11.0 µM 1% | [12]; at 33.0 µM 3% | [13]; at 1.2 µM 7% | [13]; at 3.7 µM -3% | [13]; at 11.0 µM -5% | [13]; at 33.0 µM 6% | [15]; at 1.2 µM 1% | [15]; at 3.7 µM 2% | [15]; at 11.0 µM 3% | [15]; at 33.0 µM 31% | [14]; [17] -139% | [14]; at 50.0 µM 67.5% | [16]; at 1.2 µM -1% | [16]; at 3.7 µM 4% | [16]; at 11.0 µM 13% | [16]; at 33.0 µM 16%
